From PubChem BioAssay (Tox21)
Values without a mark were called inactive. Active and inactive are the calls of the source. The call rests on the fitted dose curve; in most records, active means well fitted curve in the direction sought with a large enough effect in the repeat runs; inconclusive means weak or mixed curves; inactive means flat fitted curve, though single readings scatter.

Assay: qHTS assay to test for compound auto fluorescence at 460 nm (blue) in HepG2 cells (AID 720687)
Details: autofluorescence 405/460 nm, 1 h; series mostly up to 46 µM; fluorescence, % of fluorescent control: at the top concentration
Text: U.S. Tox21 Program National Center for Advancing Translational Sciences [NCATS] NIH Chemical Genomics Center [NCGC] U.S. Environmental Protection Agency [EPA] National Institutes of Environmental Health Sciences [NIEHS] National Toxicology Program [NTP] U.S. Food and Drug Administration [FDA] Tox21 Assay Overview: Compound auto fluorescence often interferes with screening of the compound library against various biological targets and signaling pathways. Some of these compounds may have fluorophoric properties. Such properties may interfere with the assay outputs resulting in false positives and/or negatives. To decrease such complications and ensure the compound activities are relevant in terms of biological response, the Tox21 10K compound library was screened for auto fluorescence. From the fluorophores used as reporter signals in our screening assays, the auto fluorescence equivalencies of compounds against three fluorophores have been evaluated: Triamterene, Fluorescein and Rose Bengal sodium for blue, green and red fluorescence, respectively. The fluorescence intensities were measured using Excitation/Emission wavelengths at 405/460nm, 485/535nm and 540/590nm for blue, green and red labels, respectively. This assay includes the blue fluorescence data.
Tox21 Assay Protocol Summary: 2,000 HepG2 cells in 5 uL of culture medium (MEM containing 10% FBS) per well were dispensed into black wall/clear bottom 1536-well plates using a Multidrop Combi Dispenser (ThermoFisher Scientific, Waltham, MA). The assay plates were incubated overnight at 37 C to allow cell attachment to the well bottom, followed by the transfer of 23 nL compound or DMSO vehicle by a pintool work station (Kalypsys , San Diego, CA). After the assay plates were incubated for 1 hr at 37 C and 5% CO2, fluorescence intensities in the assay plates were measured by an Envision (PerkinElmer, Shelton, CT) plate reader using three labels for measuring blue, green and red fluorescence at […] 460, 535 and 590 nm respectively.
On the % scale 0 is the no-effect control and ±100 the full control effect.

Structure (SMILES) | fluorescence, % of fluorescent control | Potency
COc1ccc(C(c2ccc(OC)cc2)C(Cl)(Cl)Cl)cc1 | 0.229% [at 91.3 µM] | –
O=C(CS(=O)C(c1ccccc1)c1ccccc1)NO (stereo not given) | 0.142% | –
CN1CCCC(=C(c2cccs2)c2cccs2)C1 | 1.3% | –
Cc1cc(C(C)(C)c2ccc(O)c(C)c2)ccc1O | 0.108% [at 91.3 µM] | –
O=C(O)/C=C/C(=O)O | – | inactive
C[C@@H](Cc1ccccc1)N(C)C | -0.006% | –
C[C@@H]1[C@H]2Cc3ccc(O)cc3[C@]1(C)CCN2C | -0.0546% [at 95.7 µM] | –
C[C@]12CC[C@H]3[C@@H](CCC4=C(Cl)C(=O)CC[C@@]43C)[C@@H]1CC[C@@H]2O | 0.185% | –
C[C@@H](Cc1ccccc1)NCCC(c1ccccc1)c1ccccc1 | -0.141% [at 18.6 µM] | –
COC(=O)[C@@H]1[C@H]2CC[C@@H](C[C@H]1OC(=O)c1ccccc1)N2C | -0.0144% | –
CCCCNCC(O)c1ccc(O)cc1 (stereo not given) | 0.0159% | –
O=C1C=C2C=C[C@@H]3C[C@@]2(O1)[C@H]1CCCCN31 | -0.0459% | –
S=C(S)N1CCNCC1 | 0.086% | –
CC(C)[C@@]1(NC(=O)[C@@H]2C[C@@H]3c4cccc5[nH]cc(c45)C[C@H]3N(C)C2)O[C@@]2(O)[C@@H]3CCCN3C(=O)[C@H](Cc3ccccc3)N2C1=O | – | inactive
C[C@@H](N)C(=O)c1ccccc1 | 0.0518% [at 95.7 µM] | –
O=C1C(I)=CC(=C(c2cc(I)c(O)c(I)c2)c2ccccc2C(=O)O)C=C1I | – | inactive
C[C@]12N[C@H](Cc3ccccc31)c1ccccc12 | – | inactive
O=c1c2ccccc2[se]n1-c1ccccc1 | 0.116% | –
CN(C)[C@H](Cc1ccccc1)c1ccccc1 | -0.171% | –
CNC(C)C(O)c1ccc(O)cc1 (stereo not given) | – | inactive

Structure (SMILES) | fluorescence, % of fluorescent control | Potency
COC(=O)[C@]12CCC(C)(C)C[C@H]1[C@H]1C(=O)C=C3[C@@]4(C)C=C(C#N)C(=O)C(C)(C)[C@@H]4CC[C@@]3(C)[C@]1(C)CC2 | -0.0143% | –
CCC1(c2ccccc2)C(=O)NC(=O)N(C(=O)c2ccccc2)C1=O (stereo not given) | 0.0262% | –
NC1=NC(=O)N2CC12 (stereo not given) | 0.0232% | –
O=C1CN=C(c2ccccc2)c2cc(Cl)ccc2N1 | -0.0069% | –
O=C(NC(=O)c1c(F)cccc1F)Nc1ccc(Cl)c(Oc2ncc(C(F)(F)F)cc2Cl)c1 | -0.0349% | –
Clc1ccccc1-c1ccccc1Cl | -0.0126% [at 95.7 µM] | –
OC(c1ccccc1)(c1ccccc1)C1CN2CCC1CC2 (stereo not given) | -0.0019% | –
N#CC1(N2CCCCC2)CCCCC1 | 0.0156% | –
[2H]C([2H])([2H])[C@H](N)Cc1ccccc1 | 0.044% | –
COC([CH2][Hg])CNC(=O)c1ccccc1OCC(=O)O (stereo not given) | 0.0302% | –
CN[C@]1(c2ccccc2Cl)CCCCC1=O | -0.0428% | –
CC1COC(Cn2cncn2)(c2ccc(Oc3ccc(Cl)cc3)cc2Cl)O1 (stereo not given) | -0.0013% [at 91.3 µM] | –
CN(C)CCCCCCN(C)C (tested in a mixture with another compound) | 0.0211% | –
CN1C(=O)CC(=O)N(c2ccccc2)c2cc(Cl)ccc21 | -0.087% | –
CC(C)C[C@H]1C(=O)N2CCC[C@H]2[C@]2(O)O[C@](NC(=O)[C@@H]3C[C@@H]4c5cccc6[nH]cc(c56)C[C@H]4N(C)C3)(C(C)C)C(=O)N12 | 0.675% | –
O=C1CCCCC1CN1CCCCC1 (stereo not given) | -0.0083% | –
Nc1ccc([N+](=O)[O-])cc1 | -0.62% [at 91.3 µM] | –
Clc1ccc(C(Cn2ccnc2)OCc2csc3c(Cl)cccc23)c(Cl)c1 (stereo not given) | -0.131% [at 18.6 µM] | –
CCC1(c2cnc[nH]2)Cc2ccccc2C1 | – | inactive
Clc1ccc2c(c1)C(c1ccccc1)=NCc1nncn1-2 | 0.0972% | –
